Measurements as given in PubChem BioAssay (EPA / NIEHS).
Where “and” joins values, the source holds several entries; their conditions need not be identical. Equal entries are not always repeated. More than one record can exist for a structure, and the calls need not agree. Calls of active or inactive are those of the source. How the source made its calls: active means hit-call score of the fitted dose curve at least 0.9, where 1 is the maximum; inactive means score below 0.9.

The molecules below were run on Tissue Factor, F3 (gene 2152) (assay: BSK_LPS_TissueFactor: BioMAP Diversity Plus: LPS Assay for Tissue Factor Biomarker Activity (AID 2283084)). Conditions: primary human HUVEC with PBMC; actives raise or lower the signal.
Outline: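 ELISA signal for cell-surface Tissue Factor (CD142) was read 24 h after compound dosing of an LPS-stimulated human endothelial–PBMC primary co-culture. Gain or loss of signal was scored relative to DMSO.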

Question: `C[C@]12CC[C@@H]3c4ccc(O)cc4C[C@@H](CCCCCCCCCS(=O)CCCC(F)(F)C(F)(F)F)[C@H]3[C@@H]1CC[C@@H]2O` (some centres not stated) was tested. Which outcome did it give?
Answer: inactive

Question: How did the outcome turn out when `COC(=O)c1ccc(I)cc1S(=O)(=O)NC(=O)Nc1nc(C)nc(OC)n1` was run?
Answer: inactive

Question: Which outcome does the source give for `C#C[C@]1(O)CC[C@H]2[C@@H]3CCC4=CC(=O)CC[C@@H]4[C@H]3CC[C@@]21CC` here?
Answer: inactive

Question: `CCOC(=O)c1ccc(O)cc1` was tested. Which outcome did it give?
Answer: inactive

Question: `c1ccc2[nH]c(-c3cscn3)nc2c1` was tested. Which outcome did it give?
Answer: inactive

Question: With `CCNc1nc(N)nc(Cl)n1` as the molecule, how does the outcome read?
Answer: inactive

Question: For `CCCCOC(=O)C(C)Oc1ccc(Oc2ccc(C(F)(F)F)cn2)cc1` (configuration not stated), which outcome is on record?
Answer: inactive

Question: Which outcome does the source give for `CCOC(=O)NCCOc1ccc(Oc2ccccc2)cc1` here?
Answer: inactive

Question: `CSC(=O)c1cccc2nnsc12` was tested. Which outcome did it give?
Answer: inactive

Question: `CC(C)(c1ccc(O)cc1)c1ccc(O)cc1` was tested. Which outcome did it give?
Answer: inactive

The molecules below were run on Tumor necrosis factor (Homo sapiens) (UniProt P01375) (assay: BSK_LPS_TNFa: BioMAP Diversity Plus: LPS Assay for Tumour Necrosis Factor alpha (TNFa) Biomarker Activity (AID 2283085;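 on AC50: TNFa protein level quantified by ELISA in the co-culture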)). Conditions: primary human HUVEC with PBMC; actives raise or lower the signal.
Sequence of Tumor necrosis factor (Homo sapiens) (P01375 whole entry, looked up): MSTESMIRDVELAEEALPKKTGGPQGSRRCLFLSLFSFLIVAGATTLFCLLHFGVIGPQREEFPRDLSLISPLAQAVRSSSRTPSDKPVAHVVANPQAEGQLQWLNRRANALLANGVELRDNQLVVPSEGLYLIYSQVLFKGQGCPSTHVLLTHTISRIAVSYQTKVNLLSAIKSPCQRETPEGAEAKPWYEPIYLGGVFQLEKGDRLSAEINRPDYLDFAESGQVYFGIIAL
Outline: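 TNFa was quantified by ELISA in LPS-activated co-cultures of human endothelial cells and PBMC, 24 h post-dosing. Both increases and decreases versus DMSO were fitted.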

Question: For `O=C(c1ccccc1)C1CCCCC1`, which outcome is on record?
Answer: inactive

Question: What does the source list for `S=C(S)NCCNC(=S)S.[Mn+2].[S-]C([S-])=NCCN=C([S-])[S-].[Zn+2]`?
Answer: AC50: 2.39 µM (active); outcome: inactive

Question: With `OB(O)O` as the molecule, how does the outcome read?
Answer: inactive

Question: For `CCN(Cc1c(F)cccc1Cl)c1c([N+](=O)[O-])cc(C(F)(F)F)cc1[N+](=O)[O-]`, which outcome is on record?
Answer: inactive

Question: How did the AC50 turn out when `CCCCC(CC)COC(=O)c1ccccc1C(=O)O` (configuration not stated) was run?
Answer: 21.8 µM (active)

Question: With `c1ccc(Nc2ccccc2)cc1` as the molecule, how does the AC50 read?
Answer: 13 µM (active)

Question: How did the outcome turn out when `CCOC(=O)C(C)Oc1ccc(Oc2cnc3cc(Cl)ccc3n2)cc1` (configuration not stated) was run?
Answer: inactive

Question: With `CC(C)CCCCCCc1ccc(O)cc1` as the molecule, how does the AC50 read?
Answer: 7.19 µM (active)

Question: For `N#CSCSc1nc2ccccc2s1`, which AC50 is on record?
Answer: 992 nM (active) and 2.17 µM (active)

Question: How did the AC50 turn out when `CCCN(CCC)c1c([N+](=O)[O-])cc(C(F)(F)F)c(N)c1[N+](=O)[O-]` was run?
Answer: 30.2 µM (active)

Question: Which outcome does the source give for `O=C(O)c1ccccc1` here?
Answer: inactive

Question: Which outcome does the source give for `O=C(O)C1(C(=O)Nc2ccc(Cl)cc2Cl)CC1` here?
Answer: inactive

Question: How did the AC50 turn out when `CC(=O)S[C@@H]1CC2=CC(=O)CC[C@]2(C)[C@H]2CC[C@@]3(C)[C@@H](CC[C@@]34CCC(=O)O4)[C@H]12` was run?
Answer: 13.9 µM (active)

Question: Which outcome does the source give for `CCCN(CCC)C(=O)SCC` here?
Answer: inactive

Question: `Cc1nn(C)c(Oc2ccccc2)c1C=NOCc1ccc(C(=O)OC(C)(C)C)cc1` was tested. Which outcome did it give?
Answer: inactive

Question: `CCCCOCCOCCOCc1cc2c(cc1CCC)OCO2` was tested. Which AC50 did it give?
Answer: 25.3 µM (active)

Question: How did the outcome turn out when `CC1(C)C(C=C(Cl)Cl)C1C(=O)OCc1cccc(Oc2ccccc2)c1` (configuration not stated) was run?
Answer: inactive

Question: For `CCOC(=O)C(C)Oc1ccc(Oc2nc3ccc(Cl)cc3o2)cc1` (configuration not stated), which outcome is on record?
Answer: inactive

Question: For `CCC(O)=C1C(=O)CC(C(=O)O)CC1=O` (configuration not stated), which outcome is on record?
Answer: inactive

Question: `CCSC(=O)N(CC(C)C)CC(C)C` was tested. Which outcome did it give?
Answer: inactive

Question: Which outcome does the source give for `C[C@]12CC[C@@H]3c4ccc(O)cc4C[C@@H](CCCCCCCCCS(=O)CCCC(F)(F)C(F)(F)F)[C@H]3[C@@H]1CC[C@@H]2O` (some centres not stated) here?
Answer: inactive

Question: For `COC(=O)c1ccc(I)cc1S(=O)(=O)NC(=O)Nc1nc(C)nc(OC)n1`, which outcome is on record?
Answer: inactive

Question: How did the outcome turn out when `C#C[C@]1(O)CC[C@H]2[C@@H]3CCC4=CC(=O)CC[C@@H]4[C@H]3CC[C@@]21CC` was run?
Answer: inactive

Question: With `CCOC(=O)c1ccc(O)cc1` as the molecule, how does the outcome read?
Answer: inactive

Question: Which outcome does the source give for `c1ccc2[nH]c(-c3cscn3)nc2c1` here?
Answer: inactive

Question: `CCNc1nc(N)nc(Cl)n1` was tested. Which AC50 did it give?
Answer: 14.3 µM (active)

Question: How did the outcome turn out when `CCCCOC(=O)C(C)Oc1ccc(Oc2ccc(C(F)(F)F)cn2)cc1` (configuration not stated) was run?
Answer: inactive

Question: Which outcome does the source give for `CCOC(=O)NCCOc1ccc(Oc2ccccc2)cc1` here?
Answer: inactive

Question: With `CSC(=O)c1cccc2nnsc12` as the molecule, how does the AC50 read?
Answer: 4.96 µM (active)

Question: Which results are given for `CC(C)(c1ccc(O)cc1)c1ccc(O)cc1`?
Answer: AC50: 2.8 µM (active); outcome: inactive
